Among the data in PubChem BioAssay (NCI) are growth values, retold here.

Some test systems named below: T-47D breast; BT-549 breast; MDA-MB-435 melanoma; SW-620 colon; MCF7 breast; HCT-116 colon; HCC-2998 colon; KM12 colon.
What all share (test): NCI-60 one-dose screen, 48 h (100 = growth as untreated, 0 = no growth, -100 = all killed)
Common to all, as to conditions: 10 µM unless noted

Compounds without any hit were thinned out: in the full panel of roughly 83,000, 20% have a hit.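 Cells were grown in 96-well plates and exposed to the test compound at a single concentration for 48 hours; results are reported as percent growth, with values below 10 considered active.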 Unmarked numbers belong to inactive results. The source made the active and inactive calls.

With `CNC(=O)c1cc(Oc2ccc(NC(=O)c3nc(S(C)(=O)=O)sc3-c3ccc(F)cc3)cc2)ccn1`, the growth in the assay on T-47D breast is 26.3%; in the assay on BT-549 breast, 105%; in the assay on MDA-MB-435 melanoma, 98.2%; with SW-620 colon, 104%; in the assay on MCF7 breast, 29.5%; in the assay with HCT-116 colon, 85.3%. The values for the growth in the assay on HCC-2998 colon and in the assay with KM12 colon were 80.2% and 25.3%, respectively.

For `NC(N)=N/N=C\c1ccc(OCc2ccccc2)cc1`, the growth with T-47D breast was 35.7%; in the assay with BT-549 breast, 89.3%; with MDA-MB-435 melanoma, 9.55% (active); with SW-620 colon, 73.9%; in the assay on MCF7 breast, 17.3%; in the assay with HCT-116 colon, 61%. The growth was 82.3% in the assay on HCC-2998 colon and 58.8% in the assay on KM12 colon.

As for `CCCCCCCCCCCCCC[N+](C)(C)CCCCCCCCCCCCCC`, the growth in the assay on T-47D breast was 57.5%; in the assay on BT-549 breast, 92.3%; in the assay on MDA-MB-435 melanoma, 39.4%; with SW-620 colon it was 76%; in the assay on MCF7 breast, 77.3%; with HCT-116 colon it was 51.4%. Moreover, the growth in the assay on HCC-2998 colon was 62.1%; in the assay with KM12 colon, 76.2%.

Turning to `CC1=C(C(=O)Nc2ccc(F)cc2)C(c2ccc(Cl)cc2)C2=C(CC(C)(C)CC2=O)N1` (configuration not stated), the growth with T-47D breast was 82.6%; in the assay on BT-549 breast, 99.9%; in the assay with MDA-MB-435 melanoma, 91.6%; in the assay with SW-620 colon it was 94.6%; with MCF7 breast it was 80.1%; with HCT-116 colon, 86.9%. Besides, the growth in the assay with HCC-2998 colon was 99.6%; in the assay with KM12 colon, 92.6%.

For the compound `CN1CCN(Cc2ccc(NC(=O)c3cncc(C#Cc4ccc(N)nc4)c3)cc2C(F)(F)F)CC1`, the growth with T-47D breast is 8.16% (active); in the assay on BT-549 breast, 18.7%; with MDA-MB-435 melanoma, 9.96% (active); with SW-620 colon, -15.3% (active); with MCF7 breast, 19.9%; with HCT-116 colon, 1.86% (active). Also, the values for the growth in the assay with HCC-2998 colon and in the assay on KM12 colon were 29.8% and 5.75% (active), respectively.

Consider `Cc1nc2ccc(Nc3nc(NCCN4CCOCC4)nc(Nc4ccc(F)cc4)n3)cc2n1Cc1ccccc1`, for which the growth in the assay on T-47D breast was 53%; in the assay with BT-549 breast it was 49.9%; in the assay on MDA-MB-435 melanoma, 52.2%; in the assay on SW-620 colon it was 42.4%; with MCF7 breast, 33.6%; with HCT-116 colon it was 27.9%. Also, the growth with HCC-2998 colon was 44.5%; in the assay with KM12 colon, 43.4%.

`COc1ccc(CCN2COc3c([C@@H](C)CCC=C(C)C)ccc(C)c3C2)cc1OC`: the growth with T-47D breast was -23% (active); in the assay on BT-549 breast it was 87.9%; with MDA-MB-435 melanoma, 61.4%; in the assay with SW-620 colon, 40.4%; in the assay on MCF7 breast it was 40.6%; in the assay with HCT-116 colon it was 25.9%. Moreover, the results for the growth in the assay with HCC-2998 colon and with KM12 colon were -70.3% (active) and 51.8%, respectively.

Consider `COc1cccc(NC(=O)[C@H](C(C)C)n2c(=O)[nH]c3ccccc3c2=O)c1`, for which the growth with T-47D breast is 91.1%; in the assay with BT-549 breast, 102%; in the assay with MDA-MB-435 melanoma, 108%; in the assay on SW-620 colon, 103%; in the assay with MCF7 breast, 98.2%; in the assay with HCT-116 colon it was 113%. The growth in the assay on HCC-2998 colon is 96.3%; in the assay on KM12 colon, 104%.

Turning to `COc1cc2nccc(Oc3ccc(NC(=O)C4(C(=O)Nc5c(F)cc(F)cc5F)CC4)cc3)c2cc1Oc1ccc(N)cn1`, the growth with T-47D breast is 29%; with BT-549 breast, 74.2%; in the assay with MDA-MB-435 melanoma it was 3.8% (active); in the assay with SW-620 colon it was 40.3%; in the assay on MCF7 breast it was 31.7%; in the assay on HCT-116 colon it was 56.6%. In addition, the growth was 81.5% with HCC-2998 colon and 15.5% in the assay on KM12 colon.

For `CCOP(=O)(O)OP(=O)(O)OCC`, the growth with T-47D breast was 92.5%; in the assay on BT-549 breast, 102%; with MDA-MB-435 melanoma, 110%; in the assay with SW-620 colon, 103%; with MCF7 breast it was 94.1%; in the assay on HCT-116 colon, 106%. For the same compound, the growth was 104% in the assay with HCC-2998 colon and 103% in the assay with KM12 colon.

On to `Nc1cccc(S(=O)(=O)c2cccc(N)c2)c1`, for which the growth with T-47D breast was 104%; in the assay on BT-549 breast it was 111%; with MDA-MB-435 melanoma, 111%; in the assay on SW-620 colon it was 115%; in the assay with MCF7 breast, 105%; with HCT-116 colon it was 112%. The growth in the assay with HCC-2998 colon was 126%; in the assay on KM12 colon, 129%.

Take `O=C(CI)NCCNc1cccc2c(S(=O)(=O)O)cccc12`: the growth was 103% with T-47D breast; 96.8% in the assay on BT-549 breast; 93.2% in the assay on MDA-MB-435 melanoma; 102% in the assay with SW-620 colon; 99.9% in the assay with MCF7 breast; 96% in the assay on HCT-116 colon. For the same compound, the values for the growth in the assay with HCC-2998 colon and in the assay on KM12 colon were 112% and 95.7%, respectively.

As for `COc1cc(C2Nc3ccccc3S2)cc(CN2CCOCC2)c1O` (configuration not stated), the growth was 88.4% in the assay on T-47D breast; 84.9% with BT-549 breast; 0.594% (active) with MDA-MB-435 melanoma; 50.7% in the assay on SW-620 colon; 50.6% with MCF7 breast; 53.2% in the assay with HCT-116 colon. Further, the growth with HCC-2998 colon was 86.4%; in the assay on KM12 colon, 55.4%.

With `CC(OC(=O)Nc1cccc(Cl)c1)C(=O)O` (configuration not stated), the growth was 93.2% in the assay with T-47D breast; 113% in the assay on BT-549 breast; 82.8% in the assay on MDA-MB-435 melanoma; 99.5% in the assay with SW-620 colon; 99.7% with MCF7 breast; 97.2% in the assay with HCT-116 colon. Further, the growth in the assay on HCC-2998 colon was 99.8%; in the assay on KM12 colon, 101%.
